Dicer inh – inhibitors of human Dicer processing of pre-microRNA | cat-ELCCA pre-miR-21 Dicer processing, chemiluminescence; hits give high values | hit rate 6% among 47,000 | AID 1347074 | Q9UPY3 | z-score at 25 µM; in the data active means z-score above about 3, passing the limit was not always enough;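 further: higher signal means more uncleaved substrate so more Dicer inhibition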
Of the large screens only hits and unclear results are named; the others gave an inactive call. Only a selection was taken, and hits are over-represented in it overall.

CN(C)C(=O)C(=O)c1c[nH]c2ccc(Br)cc12	none
CC(=O)Oc1ccc(N2C(=O)c3cccnc3C2=O)cc1	Dicer inh 3.1
O=C(CSc1nc2ccccc2o1)N1CCN(S(=O)(=O)c2ccccc2)C1	none
CN(C)c1nc(N2CCOCC2)nc(N(c2ccccc2)c2ccccc2)n1	none
CCc1nn2c(=O)c(NC(=O)c3ccc(C(C)(C)C)cc3)cnc2s1	none
CCOC(=O)C(=CNc1ccc2c(c1)CCN2C(C)=O)C(=O)OCC	none
Cc1c(NC(=O)c2cc3ccccc3c(=O)s2)c(=O)n(-c2ccccc2)n1C	none
O=C(O)CCCNC1=NCCS1	none
Cc1nc(C)c(-c2csc(Nc3ccc(C(=O)O)cc3)n2)s1	none
N#Cc1cccnc1N1CCN(C(=O)Nc2ccc(OC(F)(F)F)cc2)CC1	Dicer inh 3.1
COc1cc2c(cc1OC)C(/C=C1\SC(C(=O)c3cccs3)=NN1c1ccc(C)cc1)=NCC2	none
O=C(Nc1cc(Cl)cc(Cl)c1)N1CCCc2ccccc21	none
C=CC(=C)CC(NC)c1ccccc1 (centres undefined)	none
O=C(/C=C/Nc1ccc(Cl)cc1Cl)c1ccc(Br)cc1	none
CCOC(=O)C1=NOC2C(=O)N(c3ccc(Br)cc3)C(=O)C12 (centres undefined)	none
O=[N+]([O-])c1cccnc1Sc1nnc(-c2cccc(Cl)c2)o1	none
CC1(C)CC(=O)C2=C(C1)Nc1ccccc1N(C(=O)c1ccccc1)C2c1cccc(F)c1 (centres undefined)	none
O=C1CNC(=S)N1Cc1ccc(Cl)cc1	none
Cc1cc(C)c2nc(Nc3nc(C)cc(=O)[nH]3)nc(C)c2c1	none
CC(=O)/C(=C\Nc1ncccn1)S(=O)(=O)c1ccc(Cl)cc1	none
O=C(O)CCc1c[nH]c2ccccc12	none
CCOC(=O)c1c(NC(=O)C(C)(C)C)sc(C)c1C	none
CC(C)CC(=O)Nc1sc2c(c1C(N)=O)CCCC2	none
C=CCN1C(=O)C2(/C(=C(/O)c3ccc(C)cc3)C(=O)C(=O)N2CCCN(C)C)c2ccccc21 (centres undefined)	none
O=[N+]([O-])c1cccc(-c2noc(CSC3=NCCN3)n2)c1	none
CCCCCCOc1ccc(N2C(=O)CC(N3CCSCC3)C2=O)cc1 (centres undefined)	none
Clc1ccc(/C=C2\CCCC3C2=NNC3c2ccc(Cl)cc2)cc1 (centres undefined)	none
CN(C)NC(=O)c1ccc(Oc2cc(Cl)cc(Cl)c2)o1	none
Cc1cc(C)c2nc(NC3=NC(c4ccccc4)CC(=O)N3)nc(C)c2c1 (centres undefined)	Dicer inh 3.5
Cc1ccc2nc(Cc3ccc(N)cc3)[nH]c2c1	none
CC(=O)/C(N=Nc1cc(F)c(Br)cc1F)=C(\C)O	none
CNc1ncnc(NNC(=O)Nc2cccc(Cl)c2)c1[N+](=O)[O-]	none
COc1ccccc1C1CCN(Cc2ccc(Cl)cc2Cl)CC1	none
Cc1ccc(N2CC(O)=C(c3nc4ccccc4c(=O)[nH]3)C2=N)cc1	none
CC1CC(=O)c2cnn(-c3nc4ccccc4s3)c2C1 (centres undefined)	Dicer inh 3
Cc1ccc(C2=NN3C(C2)c2ccccc2OC3c2ccc(F)cc2)o1 (centres undefined)	none
CCOC(=O)C(C)c1ccc2cc(OC)ccc2c1 (centres undefined)	Dicer inh 4.6
C/C(=N\Nc1ccc(S(=O)(=O)NCc2ccco2)cc1[N+](=O)[O-])c1ccc(F)cc1	none
O=C1c2ccccc2-c2ccc(C(=O)N3CCOCC3)cc21	Dicer inh 4.1
COC(=O)c1ccc(N2C(=O)C3ON(c4ccccc4)C(c4ccc(OC)cc4OC)C3C2=O)cc1 (centres undefined)	none
c1cc2c(cc1COCc1ccc3c(c1)CCO3)CCO2	none
FC(F)(F)c1cc(C(F)(F)F)n2ncc(-c3nc(-c4ccc(Cl)cc4)cs3)c2n1	none
COc1ccc(C2C(C(=O)OCC(C)C)=C(C)NC3=C2C(=O)CC(c2ccccc2)C3)c(OC)c1 (centres undefined)	none
C(=C\CSC1=NCCN1)/CSC1=NCCN1	none
CCOC(=O)/C(C#N)=C/C=C(/c1ccc(Cl)cc1)N1CCOCC1	none
N/C(=N\OC(=O)Nc1cccc(Cl)c1)c1nccnc1Sc1ccc(Cl)cc1	none
Cc1c(C)c(C)c(CN)c(C)c1C	none
CCOC(=O)c1sc(-c2ccccc2)nc1O	none
Cc1ccccc1NCc1c(C#N)c2ccccc2n1C	Dicer inh 3.5
CSc1nnc2c(n1)OC(C)Nc1ccccc1-2 (centres undefined)	none
COc1ccc(-c2nc(=S)c3c(n2CCO)CCCC3)cc1	none
Cc1cc(C)c2c(n1)sc1c(N3CCN(c4ccccc4)CC3)ncnc12	none
O=C(O)c1cc2cccc([N+](=O)[O-])c2[nH]1	Dicer inh 132
CNC(=S)N(Cc1ccc(Cl)cc1)Cc1cccnc1	none
CCSc1nc2c(c(=O)n(C)c(=O)n2C)n1Cc1ccccc1C	none
CC(C)c1ccc(NC(=S)NN(C)C)cc1	none
CCN1C(=O)c2cccc3c(S(=O)(=O)NCCCCCC(=O)O)ccc1c23	none
Cc1nc2nc(C(F)(F)F)[nH]n2c(=O)c1C	none
c1ccc(-c2ccc(-c3nc(-c4ccccn4)no3)cc2)cc1	Dicer inh 5.2
CC(=O)Nc1ccc(S(=O)(=O)NC23CC4CC(CC(C4)C2)C3)cc1	none
CCOC(=O)c1cc(Sc2ccc(C)cc2)cc(C(=O)OCC)n1	none
COc1ccc(-c2c(C)nn3c(C)cc(C)nc23)cc1OC	Dicer inh 4.8
Cc1ccc2nc(C3C(=O)c4ccc(O)cc4C3=O)cc(C)c2c1 (centres undefined)	Dicer inh 3.7
O=C(Cn1cnc([N+](=O)[O-])n1)NCc1cccnc1	none
Cc1cc(C)c2c(C)c(C(=O)NN)sc2n1	none
O=c1[nH]c(-c2ccccc2)nc(=S)[nH]1	none
O=C1Nc2ccccc2C1=NCCCN=C1C(=O)Nc2ccccc21	none
CCCN1C(=O)C2(/C(=C(/O)c3ccccc3)C(=O)C(=O)N2CCCN(C)C)c2ccccc21 (centres undefined)	Dicer inh 4.4
Cn1cc(Br)c(NC(=O)/C=C\C(=O)O)n1	none
Cc1cc2ncc(-c3ccnc(SCc4cccc(Cl)c4)n3)c(C)n2n1	none
Cc1nc(Nc2nc3ccccc3c(=O)[nH]2)nc2c(C)cccc12	Dicer inh 4
Cc1cc(C)c(NC(=O)C(C)Sc2nc3c(c(=O)n(C)c(=O)n3C)n2C)c(C)c1 (centres undefined)	none
Cc1cc(C)c(S(=O)(=O)N(C(=O)c2ccncc2)c2ccc3oc(=O)sc3c2)cc1C	Dicer inh 5
CCOC(=O)c1c(NC(=O)Nc2ccc(Cl)c(Cl)c2)sc2c1C(C(=O)OCC)CC2 (centres undefined)	none
COc1ccc(O)c(C2=NN3C(C2)c2ccccc2OC3c2ccncc2)c1 (centres undefined)	Dicer inh 10.5
CCOC(=O)c1cnn2c(C)cc(-c3ccc(OCC)cc3)nc12	none
COc1cccc(C2Oc3ccccc3C3CC(c4cc(OC)ccc4O)=NN32)c1 (centres undefined)	none
CCOC(=O)CSc1nc(NC)c2c3c(sc2n1)CCCC3	Dicer inh 3.2
Cc1c(C)c(NC(=O)/C=C/C(=O)O)c(C)c(C)c1NC(=O)/C=C/C(=O)O	Dicer inh 3.5
Cc1ccc(Cn2c(-c3nonc3N)nc3ccccc32)cc1	none

High-throughput results deposited in PubChem BioAssay by Center for Chemical Genomics, University of Michigan.
